The list is not random: actives were taken first. Their share in the collection is about 27%.
CYP2C19 activ – human CYP2C19 activators, primary screen, biochemical, luminescence | recombinant CYP2C19, luciferin-H EGE luminescence; active compounds read high; 0 = fully inhibited enzyme, 1 = untreated enzyme | activation factor at 5 µM | 96,000 tested, under 10 active;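 active = activation factor of at least 2 at 5 µM in the primary screen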;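 note: 0 = wells with 2.5 mM tranylcypromine and 1 = vehicle-only wells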
sEH inh – soluble epoxide hydrolase inhibitors, primary screen, biochemical, human sEH. Bifunctional epoxide hydrolase 2 (Homo sapiens), P34913. recombinant human sEH enzymatic activity assay. inhibition, % at 2 µM. 91,000 compounds, 0.34% hits; in the data active = inhibition above about 80%
Target sequence (P34913 whole entry, looked up): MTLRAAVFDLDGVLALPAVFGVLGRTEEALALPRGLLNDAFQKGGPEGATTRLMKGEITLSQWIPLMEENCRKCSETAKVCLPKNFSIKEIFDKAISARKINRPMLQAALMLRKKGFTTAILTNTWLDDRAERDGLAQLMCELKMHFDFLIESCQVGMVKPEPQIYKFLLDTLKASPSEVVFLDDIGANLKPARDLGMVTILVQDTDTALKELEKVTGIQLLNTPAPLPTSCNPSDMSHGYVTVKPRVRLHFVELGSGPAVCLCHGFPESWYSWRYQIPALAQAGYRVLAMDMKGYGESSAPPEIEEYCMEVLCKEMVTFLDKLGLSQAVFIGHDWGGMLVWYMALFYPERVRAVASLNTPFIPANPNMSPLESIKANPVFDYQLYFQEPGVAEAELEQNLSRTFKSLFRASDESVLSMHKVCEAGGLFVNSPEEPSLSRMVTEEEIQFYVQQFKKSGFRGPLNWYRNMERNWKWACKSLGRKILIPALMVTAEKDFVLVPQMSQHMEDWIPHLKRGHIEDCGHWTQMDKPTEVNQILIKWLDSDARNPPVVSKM
CYP2C9 act – human CYP2C9 activators, primary screen, biochemical, luminescence. activation factor at 5 µM. recombinant CYP2C9, luciferin-H conversion; active compounds read high; factor 1 = untreated enzyme, 0 = blocked. 96,000 compounds, 1.4% hits. Cytochrome P450 2C9 (Homo sapiens), P11712. AID 1024, 2008;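 active = activation factor of 2 or more for CYP2C9 at a 5 µM dose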;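 note: 0 = sulfaphenazole-blocked wells and 1 = vehicle-only wells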
CYP2C19 inhib – blockers of cytochrome P450 2C19 activity – biochemical, luminescence, ADME assay, primary screen; P33261; CYP2C19 Supersomes, luciferin-H EGE luminescence, 30 min; inhibition, % at 5 µM; 96,000 compounds, 21% hits; AID 778, 2007;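 active = CYP2C19 inhibition above a set limit at 5 µM in the primary screen, cut at about 50% in these data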;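 note: plate controls were negative control wells for no effect and 2.5 mM tranylcypromine positive control for full effect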
CYP2C9 inh – blockers of cytochrome P450 2C9 activity – biochemical, luminescence, ADME assay, primary screen. P11712. AID 777, 2007. 96,000 compounds, 20% hits. inhibition, % at 5 µM. CYP2C9 Supersomes, luciferin-H conversion;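 active = blocking of liver enzyme CYP2C9 beyond about 50% at 5 µM, limit read from the data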
sEH act – soluble epoxide hydrolase activators, primary screen, biochemical, human sEH | 91,000 compounds, 0.04% hits | purified human sEH enzymatic activity, activator screen | AID 717, 2007 | activation, % at 2 µM; in the data active = activation above about 37%
Numbers without * were called inactive; x = not tested or not shown.

SMILES | CYP2C19 activ | sEH inh | CYP2C9 act | CYP2C19 inhib | CYP2C9 inh | sEH act
c1cn(CC2(Cn3ccnc3)COC2)cn1 | 1.1 | -22.1 | 1 | -13.8 | -3.0 | 23.7
CCn1cc(C(=O)NC(=S)Nc2cccc(O)c2)cn1 | 0.4 | 18.9 | 1.7 | 64.9* | -68.1 | -17.9
CC(=O)C1=C(C)Nc2ncnn2C1c1ccccc1OCc1ccccc1 (stereo unspecified) | 0.5 | -4.3 | 0.8 | 53.9* | 23.6 | 8.1
Cc1cc2c(c(SCC(=O)NCCc3ccccc3)n1)C(=O)OC2 | 0.7 | -25.4 | 0.9 | 29.6 | 12.4 | 25.0
CCOC(=O)CSc1nc(C)c(C(=O)OCC)s1 | 0.6 | 5.2 | 0.3 | 38.2 | 65.0* | -3.0
COCC(=O)N1CCCc2ccccc21 | 1 | 2.0 | 1 | 3.0 | 1.2 | -2.7
Cn1c(Cc2c[nH]c3ccccc23)n[nH]c1=S | 0.3 | -16.3 | 0.6 | 66.9* | 37.7 | 14.7
O=C(NCc1ccco1)c1cccc2ccccc12 | 0.8 | -7.8 | 3* | 24.1 | -203.2 | 7.9
CC(=O)c1cccc(N(CC(=O)Nc2cccnc2)S(C)(=O)=O)c1 | 0.9 | -8.9 | 1.2 | 10.8 | -23.5 | 11.8
O=C(NC1CCCCC1)C(c1ccco1)N(CCc1ccccc1)C(=O)C(F)(F)F (stereo unspecified) | x | 5.5 | x | x | x | -1.9
CCc1ccc(C2CC(c3cccc(OC)c3)n3nc(N)nc3N2)cc1 (stereo unspecified) | 0.9 | x | 1 | 12.0 | 4.7 | x
O=C(CSc1nnc(CN2CCOCC2)n1-c1ccc(Cl)cc1)N1CCc2ccccc21 | x | -8.3 | x | x | x | 9.6
O=C(Cc1cccs1)Nc1ccc(-c2nc3ccccc3[nH]2)cc1 | 1 | 4.0 | 1 | 3.2 | -0.9 | -0.9
CCOC(=O)C1CCN(CC(=O)Nc2c(C(=O)OC)[nH]c3cccc(Cl)c23)CC1 | 0.8 | -21.3 | 0.8 | 22.9 | 19.3 | 19.0
CN1CCN(/C=N/c2c(C#N)cnn2Cc2ccccc2)CC1 | 1.1 | 1.3 | 1.1 | -6.0 | -6.9 | 0.3
O=C1/C(=C/c2ccncc2)SC(=S)N1C1CCS(=O)(=O)C1 (stereo unspecified) | 0.2 | -4.5 | 0.6 | 75.3* | 41.6 | 2.4
c1nc(N2CCNCC2)c2sc3nc(N4CCOCC4)c4c(c3c2n1)CCC4 | 0.8 | x | 0.7 | 15.1 | 29.8 | x
CCCCCn1c(N)c(-c2nc3ccccc3s2)c2c([N+](=O)[O-])nn(C)c(=O)c21 | 0.9 | -2.9 | 0.3 | 9.2 | 69.9* | 4.2
COc1ccc(C(=O)NNC(=O)CN2CCC(n3nnc4cc(C(F)(F)F)ccc43)CC2)cc1 | 1 | x | 0.8 | 3.6 | 21.0 | x
COC(=O)Oc1c(Br)c(=O)oc2ccccc12 | x | -6.1 | x | x | x | 4.6
C=CCSC1=C(C#N)C(c2ccccc2OC)CC(=O)N1 (stereo unspecified) | 0.5 | 7.5 | 0.8 | 46.6 | 23.6 | -7.2
CCc1ccc(OCc2nnc(NC(=O)c3cccs3)s2)cc1 | 1.1 | -7.4 | 0.7 | -7.3 | 32.7 | 7.2
CCOC(=O)CSc1nc2c(sc(=S)n2Cc2ccco2)c(=O)n1-c1ccc(F)cc1 | 0.4 | x | 0.3 | 55.7* | 71.7* | x
CCSc1nnc(NC(=O)NC(CC)(C(F)(F)F)C(F)(F)F)s1 | 0.9 | x | 0.8 | 8.9 | 22.5 | x
COC(=O)C(C(=O)Nc1ccc(OC)cc1)C1CCCCCC1 (stereo unspecified) | 0.1 | 17.5 | 0.3 | 91.7* | 69.2* | -14.5
SMILES | CYP2C19 activ | sEH inh | CYP2C9 act | CYP2C19 inhib | CYP2C9 inh | sEH act
O=C(NCc1ccco1)Nc1ccc(Br)cc1 | 0.4 | 42.5 | 0.4 | 63.6* | 63.9* | -42.6
CCOC(=O)CCCCC(=O)c1[nH]c(=O)[nH]c1CSc1nc(-c2ccccc2)c(C#N)c(=O)[nH]1 | 0.5 | 10.0 | 0.1 | 46.5 | 86.1* | -10.6
N#Cc1c(-c2ccco2)nc(SCC(=O)Nc2ccc(S(N)(=O)=O)cc2)[nH]c1=O | 1.1 | -8.7 | 0.5 | -8.9 | 50.4* | 8.4
CCc1ccc2[nH]c(=O)c(CN(Cc3ccccc3)C(=O)Nc3ccccc3OC)cc2c1 | 0.1 | -2.3 | 0.1 | 85.6* | 90.3* | 5.1
Cc1oncc1C(=O)NC(C)C | 0.9 | -5.0 | 0.8 | 8.2 | 17.8 | 5.2
CCOC(=O)C1=C(NC(=S)NC(=O)c2ccccc2)c2ccccc2CC1C(C)C (stereo unspecified) | 0.6 | -2.7 | 0.2 | 41.1 | 77.0* | 5.0
CCOc1ccc(CCNC(=O)C(O)c2ccccc2)cc1 (stereo unspecified) | 0.5 | 7.6 | 0.4 | 47.1 | 57.0* | -6.3
CCn1c(C(Cc2ccccc2)NC(=O)COC)nc2ccccc21 (stereo unspecified) | 0.2 | 1.7 | 0.8 | 80.7* | 21.9 | -2.6
c1cc2[nH]snc2c2nc(C3CC3)nc12 | 0.7 | -13.5 | 0.9 | 26.4 | 8.2 | 12.9
O=C(NCCc1cccs1)C1CC(c2ccccc2[N+](=O)[O-])=NO1 (stereo unspecified) | 0.7 | -3.9 | 1.2 | 29.9 | -16.3 | 5.1
COC(=O)Nc1nnc(Cc2ccc(Cl)cc2)s1 | 0.5 | -8.4 | 0.7 | 48.1 | 28.2 | 7.4
COc1ccccc1NC(=O)c1ccc(S(=O)(=O)N(C)C)cc1 | 0.9 | -4.1 | 1 | 10.4 | -2.2 | 2.8
CCC(C)c1c(O)nc(SCC(=O)c2ccccc2)[nH]c1=O (stereo unspecified) | 0.9 | 0.4 | 0.5 | 13.0 | 53.8* | 1.1
CCCN(C(=O)c1ccccc1N)c1c(C)n(C)n(-c2ccccc2)c1=O | 1 | 2.7 | 0.8 | 3.8 | 15.9 | -4.7
CC(C)Cc1ccc(C(C)C(=O)N2CCOCC2)cc1 (stereo unspecified) | 0.8 | 6.4 | 0.3 | 21.4 | 66.3* | -3.6
Cc1ccccc1NC(=O)Nc1ccccc1C(=O)NCc1ccccc1 | 0.5 | -4.0 | 0.4 | 49.9 | 58.7* | 2.4
CCCCc1nc(SCC(=O)Nc2cc(C)on2)n[nH]1 | 0.5 | -4.2 | 0.4 | 53.4* | 60.7* | 2.9
O=C(Cn1nnc(-c2ccccc2)n1)N=Nc1c(O)[nH]c2ccccc12 | 1 | -13.8 | 1 | -0.5 | 1.3 | 11.3
Cc1ccc(CN2C(=O)c3ccccc3C2C(=O)NCc2cccnc2)cc1 (stereo unspecified) | 0.3 | -5.2 | 0.5 | 71.4* | 50.9* | 3.6
C/C=C/COC(=O)c1[nH]c2c(c1C)C(=O)CC(c1ccco1)C2 (stereo unspecified) | 0.8 | 9.7 | 0.6 | 19.5 | 38.9 | -10.6

Screens from PubChem.
